According to article PMC3315485, “Probing the Informational and Regulatory Plasticity of a Transcription Factor DNA–Binding Domain”:
Where a chain is given by its changes, count along the chain named.

Tests used:
Assay in all cases: MITOMI; MITOMI, 295 K (22 C); buffer, salt and pH not stated in the material; high values mean tight binding
Details in all cases: protein: ivt; label: fluorescent; dsDNA, one strand shown
[1] = molecular target: T1, MarA wild type (WQR) (Escherichia coli, UniProt P0ACH5 1-127)
T1 sequence: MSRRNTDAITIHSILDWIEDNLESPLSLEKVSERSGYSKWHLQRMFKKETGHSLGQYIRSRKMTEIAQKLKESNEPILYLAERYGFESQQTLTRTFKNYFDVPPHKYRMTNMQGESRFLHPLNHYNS
Procedure, shortened: (§1)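 Each fluorescently labelled MarA protein variant, made by in vitro transcription and translation with the RTS E. coli HY kit plus tRNA-lys-bodipy-fl, was tested by MITOMI against 64 synthesized mar binding site variants. Protein and DNA fluorescence were read on Genepix at 295K. Association constants, measured by MITOMI, are reported for each site relative to the highest-affinity site for the same protein variant.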

[2] = molecular target: T2, MarA RQR (Escherichia coli, UniProt P0ACH5 1-127, W40R)
T2 sequence: T1 sequence with W40R
Procedure, shortened: as §1

[3] = molecular target: T3, MarA RTR (Escherichia coli, UniProt P0ACH5 1-127, W40R;Q43T)
T3 sequence: T1 sequence with W40R, Q43T
Procedure, shortened: as §1

[4] = molecular target: T4, MarA SAR (Escherichia coli, UniProt P0ACH5 1-127, W40S;Q43A)
T4 sequence: T1 sequence with W40S, Q43A
Procedure, shortened: as §1

[5] = molecular target: T5, MarA TRR (Escherichia coli, UniProt P0ACH5 1-127, W40T;Q43R)
T5 sequence: T1 sequence with W40T, Q43R
Procedure, shortened: as §1

| Sequence | binding signal [1] | binding signal [2] | binding signal [3] | binding signal [4] | binding signal [5] |
| --- | --- | --- | --- | --- | --- |
| ATGGCCCGTTTTGCTAAAT | 0.293 Ka relative to the best site of the variant | 0.811 Ka relative to the best site of the variant | 1 Ka relative to the best site of the variant | 0.552 Ka relative to the best site of the variant | 0.382 Ka relative to the best site of the variant |
| ATGCTCCGTTTTGCTAAAT | 0.244 Ka relative to the best site of the variant | 0.108 Ka relative to the best site of the variant | 0.201 Ka relative to the best site of the variant | 0.548 Ka relative to the best site of the variant | 0.445 Ka relative to the best site of the variant |
| ATGCAACGTTTTGCTAAAT | 0.365 Ka relative to the best site of the variant | 0.142 Ka relative to the best site of the variant | 0.188 Ka relative to the best site of the variant | 0.461 Ka relative to the best site of the variant | 0.501 Ka relative to the best site of the variant |
| ATGGCACGTTTTGCTAAAT | 1 Ka relative to the best site of the variant | 0.647 Ka relative to the best site of the variant | 0.432 Ka relative to the best site of the variant | 0.741 Ka relative to the best site of the variant | 0.392 Ka relative to the best site of the variant |
| ATGGATCGTTTTGCTAAAT | 0.224 Ka relative to the best site of the variant | 0.112 Ka relative to the best site of the variant | 0.202 Ka relative to the best site of the variant | 0.393 Ka relative to the best site of the variant | 0.365 Ka relative to the best site of the variant |
| ATGCCGCGTTTTGCTAAAT | 0.414 Ka relative to the best site of the variant | 0.195 Ka relative to the best site of the variant | 0.245 Ka relative to the best site of the variant | 0.468 Ka relative to the best site of the variant | 0.561 Ka relative to the best site of the variant |
| ATGGCGCGTTTTGCTAAAT | 0.334 Ka relative to the best site of the variant | 0.577 Ka relative to the best site of the variant | 0.685 Ka relative to the best site of the variant | 0.973 Ka relative to the best site of the variant | 0.415 Ka relative to the best site of the variant |
| ATGGGTCGTTTTGCTAAAT | 0.232 Ka relative to the best site of the variant | 0.141 Ka relative to the best site of the variant | 0.203 Ka relative to the best site of the variant | 0.534 Ka relative to the best site of the variant | 0.334 Ka relative to the best site of the variant |
| ATGATTCGTTTTGCTAAAT | 0.264 Ka relative to the best site of the variant | 0.122 Ka relative to the best site of the variant | 0.208 Ka relative to the best site of the variant | 0.807 Ka relative to the best site of the variant | 0.453 Ka relative to the best site of the variant |
| ATGAGCCGTTTTGCTAAAT | 0.237 Ka relative to the best site of the variant | 0.107 Ka relative to the best site of the variant | 0.27 Ka relative to the best site of the variant | 1 Ka relative to the best site of the variant | 0.448 Ka relative to the best site of the variant |
| ATGAGTCGTTTTGCTAAAT | 0.239 Ka relative to the best site of the variant | 0.136 Ka relative to the best site of the variant | 0.173 Ka relative to the best site of the variant | 0.944 Ka relative to the best site of the variant | 0.446 Ka relative to the best site of the variant |
| ATGTATCGTTTTGCTAAAT | 0.282 Ka relative to the best site of the variant | 0.121 Ka relative to the best site of the variant | 0.902 Ka relative to the best site of the variant | 0.221 Ka relative to the best site of the variant | 0.432 Ka relative to the best site of the variant |
| ATGTTACGTTTTGCTAAAT | 0.288 Ka relative to the best site of the variant | 0.135 Ka relative to the best site of the variant | 0.177 Ka relative to the best site of the variant | 0.202 Ka relative to the best site of the variant | 0.518 Ka relative to the best site of the variant |
| ATGGTCCGTTTTGCTAAAT | 0.209 Ka relative to the best site of the variant | 0.18 Ka relative to the best site of the variant | 0.146 Ka relative to the best site of the variant | 0.98 Ka relative to the best site of the variant | 0.442 Ka relative to the best site of the variant |
| ATGAATCGTTTTGCTAAAT | 0.215 Ka relative to the best site of the variant | 0.091 Ka relative to the best site of the variant | 0.214 Ka relative to the best site of the variant | 0.481 Ka relative to the best site of the variant | 0.309 Ka relative to the best site of the variant |
| ATGCGGCGTTTTGCTAAAT | 0.318 Ka relative to the best site of the variant | 0.0951 Ka relative to the best site of the variant | 0.255 Ka relative to the best site of the variant | 0.379 Ka relative to the best site of the variant | 0.501 Ka relative to the best site of the variant |
